Several values for one entry are separate records, joined by “and”; a condition that tells them apart may be missing. Identical values can stand only once. Out of some 5,500 compounds screened, about 2,000 (36%) were called active. Roughly 18% stayed inconclusive and do not appear here. Cut-off read from the data, not from the text of the source: active = normalized growth mostly below about 0.91 (no sharp cut-off); inconclusive = no clear call, values can overlap the other calls; inactive = mostly above about 0.92. The list shows a part of the results.
Assay: chemical genetic growth profiling, strain panel (AID 1159580);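 note: tested at 20 µM; growth read once vehicle control cultures reached saturation at 30 °C; 1 = growth at the plate median or of vehicle wells; lower values mean less growth of the strain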
Details: growth OD
[1] = S. cerevisiae deletion strains, locus YDR150W, strain NUM1, active compounds read low
[2] = S. cerevisiae deletion strains, locus YMR307W, strain GAS1, active compounds read low
[3] = S. cerevisiae deletion strains, locus YNL322C, strain KRE1, active compounds read low
[4] = S. cerevisiae deletion strains, locus YAL013W, strain DEP1, active compounds read low
[5] = S. cerevisiae deletion strains, locus YBR021W, strain FUR4, active compounds read low
[6] = S. cerevisiae deletion strains, locus YBR229C, strain ROT2, active compounds read low
[7] = S. cerevisiae deletion strains, locus YCL029C, strain bik1, active compounds read low
[8] = S. cerevisiae deletion strains, locus YDL035C, strain GPR1, active compounds read low
[9] = S. cerevisiae deletion strains, locus YDL074C, strain BRE1, active compounds read low
[10] = S. cerevisiae deletion strains, locus YDL101C, strain DUN1, active compounds read low
[11] = S. cerevisiae deletion strains, locus YDL134C, strain PPH21, active compounds read low
[12] = S. cerevisiae deletion strains, locus YDL185W, strain tfp1, active compounds read low
[13] = S. cerevisiae deletion strains, locus YDL192W, strain arf1, active compounds read low
[14] = S. cerevisiae deletion strains, locus YDR101C, strain arx1, active compounds read low
[15] = S. cerevisiae deletion strains, locus YDR162C, strain NBP2, active compounds read low
[16] = S. cerevisiae deletion strains, locus YDR318W, strain mcm21, active compounds read low
[17] = S. cerevisiae deletion strains, locus YDR388W, active compounds read low
[18] = S. cerevisiae deletion strains, locus YDR502C, strain sam2, active compounds read low
[19] = S. cerevisiae deletion strains, locus YEL061C, strain CIN8, active compounds read low
[20] = S. cerevisiae deletion strains, locus YER110C, active compounds read low
[21] = S. cerevisiae deletion strains, locus YER155C, strain BEM2, active compounds read low
[22] = S. cerevisiae deletion strains, locus YER167W, strain BCK2, active compounds read low
[23] = S. cerevisiae deletion strains, locus YGL078C, strain dbp3, active compounds read low
[24] = S. cerevisiae deletion strains, locus YGL086W, strain mad1, active compounds read low
[25] = S. cerevisiae deletion strains, locus YGL248W, strain PDE1, active compounds read low
[26] = S. cerevisiae deletion strains, locus YGR078C, strain PAC10, active compounds read low
[27] = S. cerevisiae deletion strains, locus YGR135W, strain pre9, active compounds read low
[28] = S. cerevisiae deletion strains, locus YGR229C, strain SMI1, active compounds read low
[29] = S. cerevisiae deletion strains, locus YGR252W, strain gcn5, active compounds read low
[30] = S. cerevisiae deletion strains, locus YHR030C, strain SLT2, active compounds read low
[31] = S. cerevisiae deletion strains, locus YHR079C, strain IRE1 (second series), active compounds read low
[32] = S. cerevisiae deletion strains, locus YHR094C, strain hxt1, active compounds read low
[33] = S. cerevisiae deletion strains, locus YHR129C, strain ARP1, active compounds read low
[34] = S. cerevisiae deletion strains, locus YHR200W, strain rpn10, active compounds read low
[35] = S. cerevisiae deletion strains, locus YIL066C, strain RNR3, active compounds read low
[36] = S. cerevisiae deletion strains, locus YIL073C, strain SPO22, active compounds read low
[37] = S. cerevisiae deletion strains, locus YIL125W, strain kgd1, active compounds read low
[38] = S. cerevisiae deletion strains, locus YIR030C, strain dcg1, active compounds read low
[39] = S. cerevisiae deletion strains, locus YJL095W, strain BCK1, active compounds read low
[40] = S. cerevisiae deletion strains, locus YJL134W, strain LCB3, active compounds read low
[41] = S. cerevisiae deletion strains, locus YJL168C, strain set2, active compounds read low
[42] = S. cerevisiae deletion strains, locus YJL187C, strain SWE1 (second series), active compounds read low
[43] = S. cerevisiae deletion strains, locus YJR043C, strain POL32, active compounds read low
[44] = S. cerevisiae deletion strains, locus YJR075W, strain HOC1, active compounds read low
[45] = S. cerevisiae deletion strains, locus YKL009W, strain mrt4, active compounds read low
[46] = S. cerevisiae deletion strains, locus YKL068W, active compounds read low
[47] = S. cerevisiae deletion strains, locus YKL085W, strain MDH1 (second series), active compounds read low
[48] = S. cerevisiae deletion strains, locus YKL085W, strain MDH1, active compounds read low
[49] = S. cerevisiae deletion strains, locus YKL190W, strain CNB1, active compounds read low
[50] = S. cerevisiae deletion strains, locus YKR001C, strain vps1, active compounds read low
[51] = S. cerevisiae deletion strains, locus YLR039C, strain RIC1, active compounds read low
[52] = S. cerevisiae deletion strains, locus YLR058C, strain SHM2, active compounds read low
[53] = S. cerevisiae deletion strains, locus YLR102C, strain apc9, active compounds read low
[54] = S. cerevisiae deletion strains, locus YLR262C, strain YPT6, active compounds read low
[55] = S. cerevisiae deletion strains, locus YLR268W, strain sec22, active compounds read low
[56] = S. cerevisiae deletion strains, locus YLR330W, strain CHS5, active compounds read low
[57] = S. cerevisiae deletion strains, locus YLR342W, strain FKS1 (second series), active compounds read low
[58] = S. cerevisiae deletion strains, locus YLR371W, strain rom2, active compounds read low
[59] = S. cerevisiae deletion strains, locus YLR418C, strain cdc73, active compounds read low
[60] = S. cerevisiae deletion strains, locus YML016C, strain PPZ1, active compounds read low
[61] = S. cerevisiae deletion strains, locus YML032C, strain rad52, active compounds read low
[62] = S. cerevisiae deletion strains, locus YML124C, strain tub3, active compounds read low
[63] = S. cerevisiae deletion strains, locus YMR078C, strain ctf18, active compounds read low
[64] = S. cerevisiae deletion strains, locus YMR223W, strain ubp8, active compounds read low
[65] = S. cerevisiae deletion strains, locus YMR263W, strain SAP30, active compounds read low
[66] = S. cerevisiae deletion strains, locus YNL067W, strain RPL9B, active compounds read low
[67] = S. cerevisiae deletion strains, locus YNL128W, strain TEP1, active compounds read low
[68] = S. cerevisiae deletion strains, locus YNL153C, strain GIM3, active compounds read low
[69] = S. cerevisiae deletion strains, locus YNL233W, strain BNI4, active compounds read low
[70] = S. cerevisiae deletion strains, locus YNL250W, strain rad50, active compounds read low
[71] = S. cerevisiae deletion strains, locus YNL271C, strain bni1, active compounds read low
[72] = S. cerevisiae deletion strains, locus YNL298W, strain CLA4, active compounds read low
[73] = S. cerevisiae deletion strains, locus YNL307C, strain MCK1, active compounds read low
[74] = S. cerevisiae deletion strains, locus YNR052C, strain pop2, active compounds read low
[75] = S. cerevisiae deletion strains, locus YOL006C, strain TOP1, active compounds read low
[76] = S. cerevisiae deletion strains, locus YOL012C, strain htz1
[77] = S. cerevisiae deletion strains, locus YOL147C, strain pex11, active compounds read low
[78] = S. cerevisiae deletion strains, locus YOR061W, strain CKA2, active compounds read low
[79] = S. cerevisiae deletion strains, locus YOR069W, strain VPS5, active compounds read low
[80] = S. cerevisiae deletion strains, locus YOR136W, strain idh2, active compounds read low
[81] = S. cerevisiae deletion strains, locus YOR144C, strain elg1, active compounds read low
[82] = S. cerevisiae deletion strains, locus YOR184W, strain ser1, active compounds read low
[83] = S. cerevisiae deletion strains, locus YOR316C, strain cot1, active compounds read low
[84] = S. cerevisiae deletion strains, locus YPL055C, strain LGE1, active compounds read low
[85] = S. cerevisiae deletion strains, locus YPL241C, strain CIN2, active compounds read low
[86] = S. cerevisiae deletion strains, locus YPR119W, strain clb2, active compounds read low
[87] = S. cerevisiae deletion strains, locus YPR141C, strain kar3, active compounds read low
[88] = S. cerevisiae deletion strains, locus YPR163C, strain tif3, active compounds read low
[89] = S. cerevisiae deletion strains, locus YPR167C, strain met16, active compounds read low
[90] = S. cerevisiae deletion strains, strain wtn01, active compounds read low
[91] = S. cerevisiae strains, strain wild type, active compounds read low

Measured: normalized growth

CCCn1c(C)c(C(=O)c2ccc3ccccc3c2)c2ccccc21
inactive: S. cerevisiae deletion strains, locus YAL040C, strain CLN3, active compounds read low 0.99 | S. cerevisiae deletion strains, locus YCL061C, strain MRC1 (second series), active compounds read low 0.99 | [1] 1.01 | S. cerevisiae deletion strains, locus YDR363W, strain ESC2, active compounds read low 0.96 | S. cerevisiae deletion strains, locus YER002W, strain NOP16, active compounds read low 0.999 | [2] 1.01 | S. cerevisiae deletion strains, locus YNL175C, strain NOP13, active compounds read low 0.974 | S. cerevisiae deletion strains, locus YNL197C, strain WHI3, active compounds read low 0.977 | S. cerevisiae deletion strains, locus YNL224C, strain SQS1, active compounds read low 1 | [3] 0.991 | S. cerevisiae deletion strains, locus YOR083W, strain WHI5 (second series), active compounds read low 0.995

c1ccc2c(c1)cc1ccc3cccc4ccc2c1c34
inactive: [4] 1.03 | [5] 1.05 | [6] 1.02 | [7] 0.995 | [8] 1.03 | [9] 1.06 | [10] 1.03 | [11] 1.02 | [12] 0.995 | [13] 0.994 | [14] 0.995 | [1] 1.02 | [15] 1.03 | [16] 0.996 | [17] 0.988 | [18] 1.02 | [19] 1.02 | [20] 0.981 | [21] 1.01 | [22] 1.03 | [23] 0.988 | [24] 0.993 | [25] 1.02 | [26] 1.03 | [27] 1.01 | [28] 1.05 | [29] 1 | [30] 1.01 and 0.927 | [31] 0.982 | S. cerevisiae deletion strains, locus YHR079C, strain IRE1, active compounds read low 0.988 | [32] 0.993 | [33] 1.02 | [34] 0.998 | [35] 1.02 | [36] 1.02 | [37] 1.01 | [38] 0.991 | [39] 1.05 and 0.943 | [40] 1.01 | [41] 0.989 | [42] 1.03 | [43] 1.06 | S. cerevisiae deletion strains, locus YJR066W, strain TOR1, active compounds read low 0.903 | [44] 1.02 | [45] 0.994 | [46] 1 | [47] 1.01 | [48] 1.01 | [49] 1.01 | [50] 0.994 | [51] 1.02 | [52] 1.02 | [53] 0.99 | S. cerevisiae deletion strains, locus YLR113W, strain HOG1, active compounds read low 0.961 | [54] 1.04 | [55] 1.01 | [56] 1.01 | [57] 1.01 | [58] 0.994 | [59] 1.03 | [60] 1.02 | [61] 0.996 | [62] 0.996 | [63] 1.01 | [64] 1.01 | [65] 1.03 | [2] 1.02 | [66] 1.04 | [67] 1.04 | [68] 1.02 | S. cerevisiae deletion strains, locus YNL183C, strain NPR1, active compounds read low 0.884 | [69] 1.03 | [70] 0.998 | [71] 1 | [72] 1.01 | [73] 0.993 | [3] 1.02 | [74] 0.982 | [75] 1.04 | [76] 0.939 | [77] 0.992 | [78] 1.01 | [79] 1.04 | [80] 0.99 | [81] 0.989 | [82] 1.01 | S. cerevisiae deletion strains, locus YOR231W, strain MKK1, active compounds read low 0.979 | [83] 0.992 | [84] 1.08 | [85] 1.03 | S. cerevisiae deletion strains, locus YPL256C, strain CLN2, active compounds read low 0.996 | [86] 0.983 | [87] 1 | [88] 0.995 | [89] 1 | [90] 1.01 | [91] 1.01

Cc1ccc2cc3c(ccc4ccccc43)c3c2c1CC3
active: [13] 0.795 | [15] 0.626 | [16] 0.884 | [18] 0.868 | [24] 0.894 | [30] 0.837 | [50] 0.685 | [51] 0.64 | [54] 0.568 | [55] 0.838 | [59] 0.532 | [64] 0.844 | [73] 0.591 | [77] 0.896 | [82] 0.559
inactive: [4] 0.998 | [5] 0.988 | [6] 0.982 | [7] 0.954 | [8] 0.916 | [9] 0.963 | [10] 0.973 | [11] 0.997 | [12] 0.99 | [14] 0.96 | [1] 1 | [17] 0.96 | [19] 0.994 | [20] 0.952 | [21] 0.997 | [22] 0.917 | [23] 1 | [25] 0.981 | [26] 0.957 | [27] 0.924 | [28] 0.841 | [29] 0.922 | [31] 0.954 | [32] 0.981 | [33] 0.983 | [34] 0.933 | [35] 0.949 | [36] 0.906 | [37] 0.941 | [38] 0.961 | [39] 0.828 | [40] 0.99 | [41] 0.967 | [42] 0.99 | [43] 0.993 | [44] 0.904 | [45] 0.999 | [46] 0.997 | [47] 0.999 | [48] 0.999 | [49] 0.958 | [52] 0.981 | [53] 0.983 | [56] 0.986 | [57] 0.91 | [58] 0.974 | [60] 0.987 | [61] 0.908 | [62] 0.98 | [63] 0.959 | [65] 0.986 | [2] 0.711 | [66] 0.985 | [67] 0.931 | [68] 1.03 | [69] 0.933 | [70] 0.966 | [71] 0.959 | [72] 0.949 | [3] 0.998 | [74] 0.951 | [75] 0.937 | [76] 0.778 | [78] 0.98 | [79] 0.988 | [80] 0.927 | [81] 0.963 | [83] 0.981 | [84] 0.931 | [85] 1 | [86] 0.976 | [87] 0.983 | [88] 0.916 | [89] 0.968 | [90] 0.928 | [91] 0.97
